# Screening results from PubChem.
# Casp6 inh: inhibitors of human caspase-6; purified caspase-6, Z-VEID-R110 cleavage fluorescence; inhibition, % at 12.5 µM; hit rate 0.53% among 350,000;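 active means mean inhibition across replicates at least about 35%, with every replicate also reaching that limit, limit read from the data; inconclusive means only one of the two criteria met; inactive means neither criterion met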;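 further: 0% = median of neutral control wells and 100% = no fluorescence left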
# NSD2 HMT inh: inhibitors of human histone methyltransferase NSD2; AID 743445; NSD2 peptide methylation, AlphaScreen, 120 min; inhibition, % at 12.5 µM; hit rate 0.54% among 310,000; O96028; in the data active means inhibition above about 50%
# HDAC3 inh: human HDAC3 inhibition; O15379; recombinant HDAC3, fluorogenic peptide/trypsin coupled, fluorescence; hit rate 0.15% among 320,000; inhibition, % at 8.3 µM; in the data active means inhibition above about 26%, passing the limit was not always enough; inconclusive means no clear call, values can overlap the other calls
# Keap1-Nrf2 PPI: Keap1-Nrf2 (human) interaction inhibition; Q14145; Keap1 Kelch-Nrf2 peptide fluorescence polarization, 1536-well; inhibition, % at 9.4 µM; hit rate 0.15% among 340,000; in the data active means inhibition above about 12%; inconclusive means no clear call, values can overlap the other calls; inactive means below about 7.3%;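 further: human Keap1 Kelch domain with fluorescein labeled Nrf2 9mer peptide probe; 0% = neutral control wells and 100% = peptide positive control; higher means more block of Keap1 binding to Nrf2 peptide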
# Target sequence (Q14145 whole entry, looked up, the tested form may be a part): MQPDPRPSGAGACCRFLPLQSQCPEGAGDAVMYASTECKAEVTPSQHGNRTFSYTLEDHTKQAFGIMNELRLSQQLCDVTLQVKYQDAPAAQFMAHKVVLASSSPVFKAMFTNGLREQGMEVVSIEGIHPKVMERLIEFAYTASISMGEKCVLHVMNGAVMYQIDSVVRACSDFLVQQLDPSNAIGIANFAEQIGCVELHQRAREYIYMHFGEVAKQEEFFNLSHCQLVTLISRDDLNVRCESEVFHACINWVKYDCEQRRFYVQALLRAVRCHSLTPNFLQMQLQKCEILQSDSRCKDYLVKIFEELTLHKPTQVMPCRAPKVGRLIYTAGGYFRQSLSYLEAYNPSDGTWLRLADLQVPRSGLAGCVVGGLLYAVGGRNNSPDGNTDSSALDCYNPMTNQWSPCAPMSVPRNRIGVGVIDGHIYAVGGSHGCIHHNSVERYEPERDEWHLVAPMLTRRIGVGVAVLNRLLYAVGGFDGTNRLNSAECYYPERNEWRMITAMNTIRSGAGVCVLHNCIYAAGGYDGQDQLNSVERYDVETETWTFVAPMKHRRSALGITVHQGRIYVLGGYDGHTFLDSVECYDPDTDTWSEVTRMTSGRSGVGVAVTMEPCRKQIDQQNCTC
# LANA DNA inh: KSHV C-LANA DNA binding inhibition; MBP-C-LANA/FAM-LBS DNA binding, fluorescence polarization; inhibition, % at 9 µM; hit rate 0.078% among 340,000; AID 504423;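 active means highest replicate inhibition at or above 60% at 9 µM, even if other replicates fall short; inactive means all replicates below 60% inhibition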;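 further: 0% = neutral control wells and 100% = 4 µM acridine orange control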
# N-glyco inh: N-linked glycosylation inhibition; D54 ERlucT glycosylation luciferase reporter, 24 h; percent of 100 nM tunicamycin response; reporter increase, % at 12.5 µM; hit rate 0.23% among 360,000; AID 588692;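 active means mean luciferase reporter signal, scaled so untreated is 0 and the glycosylation-blocking control 100, at or above a set limit in every replicate; inconclusive means mean reaches the limit but not every replicate does; inactive means mean below the limit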;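 further: luciferase carries N-glycosylation sites so blocking glycosylation raises the light; 0% = median of neutral control wells and 100% = median of 100 nM tunicamycin wells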
# * hit, by the source's call; ? = inconclusive; nt = no result shown. Sampled rows, rich in hits. Any-hit rate of the full collection: about 1.1%.
SMILES,Casp6 inh,NSD2 HMT inh,HDAC3 inh,Keap1-Nrf2 PPI,LANA DNA inh,N-glyco inh
COc1ccc(OC)c(-c2oc3ccccc3c(=O)c2O)c1,nt,-10,2,1,0,-1
O=C(c1cc(-c2ccccc2)nc2ccccc12)N1CCCC1,6,0,-8,0,-1,-2
CCN1[C@@H]2c3ccc(-c4ccc(F)cc4)c(=O)n3C[C@@H]2[C@@H](CO)[C@@H]1C(=O)N(C)C,2,nt,nt,nt,nt,nt
CC1(C(=O)NC(=S)N(Cc2ccccc2)c2ccccn2)CC1(Cl)Cl (stereo unspecified),1,-1,3,-2,0,3
C[C@@H]1CN([C@H](C)CO)C(=O)Cc2cc(NC(=O)CCN3CCOCC3)ccc2O[C@@H]1CN(C)C(=O)Nc1ccc(F)cc1,1,nt,nt,nt,nt,nt
CC(C)NC(=O)N(C)C[C@H]1Oc2ncc(C#Cc3ccc(F)cc3)cc2C(=O)N([C@@H](C)CO)C[C@H]1C,-2,nt,nt,nt,nt,nt
C[C@H](CO)N1C[C@H](C)[C@H](CN(C)Cc2ccc(C(=O)O)cc2)Oc2cc(/C=C/c3ccccc3)ccc2S1(=O)=O,1,nt,nt,nt,nt,nt
COC(=O)CSC1=NS(=O)(=O)c2ccccc21,nt,nt,54*,8,0,-6
CO[C@@H]1CN(C)C(=O)c2ccc(NC(C)=O)cc2OC[C@@H](C)N(C(=O)c2cccnc2)C[C@H]1C,-1,nt,nt,nt,nt,nt
CC(C)N=C(Nc1cccnc1)c1ccccc1,39*,0,12,-4,3,4
O=C1C=C(O)c2cccc(O)c2C1=O,77*,nt,6,1,5,4
CC(C)C#Cc1cnc2c(c1)C(=O)N([C@@H](C)CO)C[C@@H](C)[C@@H](CN(C)C(=O)Nc1cc(F)ccc1F)O2,0,nt,nt,nt,nt,nt
COc1ccc2c3c([nH]c2c1)[C@@H](CO)N(CC1CCOCC1)CC31CN(C(=O)C2CCOCC2)C1,8,nt,nt,nt,nt,nt
O=c1ccc2c(-c3ccccc3)c3ccc(O)cc3oc-2c1,-217,6,0,98*,142*,2
COc1ccccc1-c1nnc2n1N=C(c1ccc(O)c(O)c1)CS2,nt,56*,13,1,3,10
Cc1nnc(NS(=O)(=O)c2ccc(N=Nc3ccc(N)nc3N)cc2)s1,68*,22,nt,-10,11,1
COC(=O)[C@H]1[C@H](CO)[C@H]2Cn3c(cccc3=O)[C@H]2N1CC1CCOCC1,70*,nt,nt,nt,nt,nt
Cc1cc(C)c(S(=O)(=O)Nc2cc(SCC(=O)O)c(O)c3ccccc23)cc1C,nt,nt,9,nt,nt,nt
CCC(C)Nc1nc2c(C)cccn2c(=O)c1C=Nc1ccc(OC)cc1 (stereo unspecified),41*,-1,-3,0,-1,0
C=CC[C@H](CC(=O)N[C@H](CO)Cc1ccccc1)C(=O)N[C@@H](COC(=O)[C@@H](CC=C)CC(=O)OC(C)(C)C)Cc1c[nH]c2ccccc12,-2,nt,32*,-9,1,-3
C/C=C/c1ccc([C@@H]2[C@H](CO)N(C(=O)CN(C)C)C23CN(C(=O)C2CCCCC2)C3)cc1,-1,nt,nt,nt,nt,nt
O=C(NCCN1C(=O)S/C(=C\c2ccc(Cl)cc2Cl)C1=O)C1=COCCO1,39*,2,?,6,1,16
S=C(Nc1ccccc1Cl)N1CCCC(c2ccccc2)=N1,-2,-2,-2,-3,0,-2
O=C(C1CCOCC1)N1CC2(C1)[C@@H](c1ccccc1)[C@@H](CO)N2Cc1ccc(Cl)cc1,2,nt,nt,nt,nt,nt
C[C@H](CO)N1C[C@H](C)[C@H](CN(C)Cc2cccnc2)Oc2cc(C3=CCCCC3)ccc2S1(=O)=O,-3,nt,nt,nt,nt,nt
C[C@@H]1CN([C@H](C)CO)C(=O)c2cc(NS(=O)(=O)c3cn(C)cn3)ccc2O[C@@H](C)CCCCO[C@@H]1CN(C)C(=O)CCCN(C)C,36*,nt,nt,nt,nt,nt
COc1ccc(C(=O)CN2CCN(S(=O)(=O)c3cccc([N+](=O)[O-])c3)CC2)cc1OC,7,1,53*,-5,0,2
Clc1ccc(C2=Nn3c(nnc3-c3n[nH]c4c3CCC4)SC2)cc1,nt,9,0,-3,0,37*
C[C@H]1CN([C@@H](C)CO)C(=O)Cc2cc(NS(=O)(=O)c3ccccc3)ccc2O[C@H]1CN(C)C(=O)Nc1ccccc1,1,nt,nt,nt,nt,nt
COC(=O)c1cccc(NC(N)=S)c1,-1,0,2,0,0,1
